In ChEMBL document CHEMBL1961873, “Compounds: GSK PKIS; Assays: Nanosyn kinase panel” (2012) one finds inhibition data, which are given here for seven molecules.

Each structure is given as a SMILES string.

The target of assay [1] is T1, Aurora kinase A (Homo sapiens) (UniProt O14965).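 Also: values are mean percent inhibition.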
T1 sequence (whole entry): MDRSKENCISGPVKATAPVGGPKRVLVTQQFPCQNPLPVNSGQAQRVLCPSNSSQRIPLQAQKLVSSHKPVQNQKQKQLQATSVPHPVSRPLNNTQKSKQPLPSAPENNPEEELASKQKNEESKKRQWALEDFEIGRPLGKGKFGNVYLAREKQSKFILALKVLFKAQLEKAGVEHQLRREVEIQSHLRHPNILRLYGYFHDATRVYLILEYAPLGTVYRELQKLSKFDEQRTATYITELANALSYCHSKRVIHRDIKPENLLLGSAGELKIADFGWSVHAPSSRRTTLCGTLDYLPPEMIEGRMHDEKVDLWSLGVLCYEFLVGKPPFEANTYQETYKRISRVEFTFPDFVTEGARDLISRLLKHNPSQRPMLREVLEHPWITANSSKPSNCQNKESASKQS
The following applies: at 1 µM.

In assay [2] the target is Aurora kinase B (Homo sapiens) (UniProt Q96GD4). The following applies: at 0.1 µM.
Sequence of Aurora kinase B (Homo sapiens) (Q96GD4 whole entry): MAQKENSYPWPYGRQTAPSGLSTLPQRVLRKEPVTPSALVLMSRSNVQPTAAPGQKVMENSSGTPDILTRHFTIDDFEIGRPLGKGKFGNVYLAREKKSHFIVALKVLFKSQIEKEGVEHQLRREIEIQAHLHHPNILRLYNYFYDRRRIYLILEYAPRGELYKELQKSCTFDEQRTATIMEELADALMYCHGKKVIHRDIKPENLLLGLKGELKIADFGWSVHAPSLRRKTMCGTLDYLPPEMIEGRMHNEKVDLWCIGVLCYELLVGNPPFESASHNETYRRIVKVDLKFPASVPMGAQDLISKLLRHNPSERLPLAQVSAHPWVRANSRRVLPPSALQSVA
Assay [3] has the same target. The note with it: at 1 µM.
Assay [4] deals with T2, Aurora kinase C (Homo sapiens) (UniProt Q9UQB9).
T2 sequence (whole entry): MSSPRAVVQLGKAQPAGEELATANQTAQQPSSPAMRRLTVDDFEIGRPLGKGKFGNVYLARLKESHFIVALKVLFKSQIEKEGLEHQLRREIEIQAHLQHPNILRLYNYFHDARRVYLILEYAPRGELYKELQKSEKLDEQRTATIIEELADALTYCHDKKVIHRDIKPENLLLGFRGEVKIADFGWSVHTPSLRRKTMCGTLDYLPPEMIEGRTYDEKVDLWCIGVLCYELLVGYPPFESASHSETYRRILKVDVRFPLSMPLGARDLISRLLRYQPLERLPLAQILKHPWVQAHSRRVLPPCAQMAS
The note with it: at 0.1 µM.

Assay [5] has as its target T2, Aurora kinase C (Homo sapiens). The note with it: at 1 µM.
Assay [6] deals with Serine/threonine-protein kinase 10 (Homo sapiens) (UniProt O94804). The following applies: at 0.1 µM.
Sequence of Serine/threonine-protein kinase 10 (Homo sapiens) (O94804 whole entry, looked up): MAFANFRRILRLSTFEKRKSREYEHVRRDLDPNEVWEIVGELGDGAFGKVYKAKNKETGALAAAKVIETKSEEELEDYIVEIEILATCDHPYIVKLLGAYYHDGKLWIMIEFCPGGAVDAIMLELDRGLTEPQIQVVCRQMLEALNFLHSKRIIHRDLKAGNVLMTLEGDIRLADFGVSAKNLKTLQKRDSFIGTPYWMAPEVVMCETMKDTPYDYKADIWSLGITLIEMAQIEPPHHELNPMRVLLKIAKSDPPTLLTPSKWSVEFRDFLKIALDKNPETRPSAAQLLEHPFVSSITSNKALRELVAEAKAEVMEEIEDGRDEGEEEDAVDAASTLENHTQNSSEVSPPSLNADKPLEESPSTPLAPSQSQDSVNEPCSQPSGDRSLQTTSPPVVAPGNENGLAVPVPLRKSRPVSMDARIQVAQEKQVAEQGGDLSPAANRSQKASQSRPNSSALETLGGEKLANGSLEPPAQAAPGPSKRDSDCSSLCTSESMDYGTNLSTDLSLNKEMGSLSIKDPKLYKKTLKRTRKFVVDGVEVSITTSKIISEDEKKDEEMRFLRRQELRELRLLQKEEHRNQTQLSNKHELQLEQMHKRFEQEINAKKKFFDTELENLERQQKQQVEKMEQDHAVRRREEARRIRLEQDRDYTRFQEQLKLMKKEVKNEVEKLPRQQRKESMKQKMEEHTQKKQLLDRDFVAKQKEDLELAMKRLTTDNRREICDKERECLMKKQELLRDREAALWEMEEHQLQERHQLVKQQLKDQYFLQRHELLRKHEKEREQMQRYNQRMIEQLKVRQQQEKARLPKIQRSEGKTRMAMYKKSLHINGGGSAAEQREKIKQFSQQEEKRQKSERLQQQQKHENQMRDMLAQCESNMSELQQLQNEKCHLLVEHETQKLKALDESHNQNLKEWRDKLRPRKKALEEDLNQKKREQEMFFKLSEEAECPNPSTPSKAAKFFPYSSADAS
Assay [7] has the same target. The following applies: at 1 µM.
For assay [8], the target named is T3, Mitogen-activated protein kinase kinase kinase kinase 2 (Homo sapiens) (UniProt Q12851).
T3 sequence (whole entry): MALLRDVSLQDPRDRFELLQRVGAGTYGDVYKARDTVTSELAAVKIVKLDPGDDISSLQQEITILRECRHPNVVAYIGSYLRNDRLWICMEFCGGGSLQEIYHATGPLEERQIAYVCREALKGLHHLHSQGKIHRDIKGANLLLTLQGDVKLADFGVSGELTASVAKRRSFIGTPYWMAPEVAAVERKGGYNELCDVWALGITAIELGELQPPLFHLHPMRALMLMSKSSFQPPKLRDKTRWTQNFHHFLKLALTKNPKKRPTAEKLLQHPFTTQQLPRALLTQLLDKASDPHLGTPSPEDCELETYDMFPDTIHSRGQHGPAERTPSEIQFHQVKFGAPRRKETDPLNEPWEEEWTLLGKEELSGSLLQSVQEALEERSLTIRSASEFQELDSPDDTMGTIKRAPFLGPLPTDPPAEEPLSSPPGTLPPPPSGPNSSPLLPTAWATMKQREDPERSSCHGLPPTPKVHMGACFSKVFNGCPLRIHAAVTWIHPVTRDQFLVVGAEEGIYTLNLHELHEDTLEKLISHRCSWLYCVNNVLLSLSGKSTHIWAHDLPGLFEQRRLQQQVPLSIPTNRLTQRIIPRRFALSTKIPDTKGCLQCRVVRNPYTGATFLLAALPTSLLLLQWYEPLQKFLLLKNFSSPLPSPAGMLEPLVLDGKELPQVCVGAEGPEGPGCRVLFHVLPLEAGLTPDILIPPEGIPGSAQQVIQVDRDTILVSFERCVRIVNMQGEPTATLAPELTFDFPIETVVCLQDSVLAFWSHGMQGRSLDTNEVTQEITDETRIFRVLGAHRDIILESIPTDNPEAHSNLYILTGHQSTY
The note with it: at 0.1 µM.

Assay [9] addresses T3, Mitogen-activated protein kinase kinase kinase kinase 2 (Homo sapiens). The following applies: at 1 µM.
In assay [10] the target is Mitogen-activated protein kinase kinase kinase kinase 4 (Homo sapiens) (UniProt O95819). The note with it: at 0.1 µM.
Sequence of Mitogen-activated protein kinase kinase kinase kinase 4 (Homo sapiens) (O95819 2-1239 limits assumed): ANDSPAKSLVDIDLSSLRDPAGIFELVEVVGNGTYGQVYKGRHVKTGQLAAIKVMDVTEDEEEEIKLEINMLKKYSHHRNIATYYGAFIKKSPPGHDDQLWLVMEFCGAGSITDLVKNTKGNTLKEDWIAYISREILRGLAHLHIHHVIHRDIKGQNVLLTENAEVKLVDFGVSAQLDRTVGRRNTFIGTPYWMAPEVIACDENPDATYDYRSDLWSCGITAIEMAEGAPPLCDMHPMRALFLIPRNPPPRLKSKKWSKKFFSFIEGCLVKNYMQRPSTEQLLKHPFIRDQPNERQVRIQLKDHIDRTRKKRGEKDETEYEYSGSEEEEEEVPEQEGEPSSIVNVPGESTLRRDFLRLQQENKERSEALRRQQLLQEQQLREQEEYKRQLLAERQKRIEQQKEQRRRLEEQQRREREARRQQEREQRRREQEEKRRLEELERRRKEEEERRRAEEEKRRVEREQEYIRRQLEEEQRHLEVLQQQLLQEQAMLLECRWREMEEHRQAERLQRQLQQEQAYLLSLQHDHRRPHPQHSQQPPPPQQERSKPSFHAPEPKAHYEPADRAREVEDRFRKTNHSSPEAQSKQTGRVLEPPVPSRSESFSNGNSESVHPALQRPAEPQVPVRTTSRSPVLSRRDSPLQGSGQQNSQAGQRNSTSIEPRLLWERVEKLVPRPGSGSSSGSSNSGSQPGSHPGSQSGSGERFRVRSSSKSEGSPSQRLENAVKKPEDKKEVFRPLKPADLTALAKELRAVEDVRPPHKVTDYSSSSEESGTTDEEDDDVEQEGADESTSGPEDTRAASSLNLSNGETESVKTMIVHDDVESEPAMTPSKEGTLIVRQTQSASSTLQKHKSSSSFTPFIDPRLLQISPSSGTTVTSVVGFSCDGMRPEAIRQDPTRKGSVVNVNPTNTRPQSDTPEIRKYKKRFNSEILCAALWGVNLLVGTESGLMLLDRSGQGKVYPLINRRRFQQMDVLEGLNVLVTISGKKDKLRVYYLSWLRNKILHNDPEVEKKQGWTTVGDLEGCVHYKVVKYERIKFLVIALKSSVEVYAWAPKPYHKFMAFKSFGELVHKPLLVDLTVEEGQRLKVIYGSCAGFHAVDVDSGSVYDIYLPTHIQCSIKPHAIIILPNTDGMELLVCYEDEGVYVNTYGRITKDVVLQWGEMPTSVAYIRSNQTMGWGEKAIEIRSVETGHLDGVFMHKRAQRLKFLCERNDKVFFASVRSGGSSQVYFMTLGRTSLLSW
The target is the same in assay [11]. The following applies: at 1 µM.
Assay [12] concerns the target Dual specificity mitogen-activated protein kinase kinase 1 (Homo sapiens) (UniProt Q02750). The note with it: at 0.1 µM.
Assay [13] has the same target. The following applies: at 1 µM.
Assay [14] addresses Misshapen-like kinase 1 (Homo sapiens) (UniProt Q8N4C8). The following applies: at 0.1 µM.
For assay [15] the target is unchanged. The following applies: at 1 µM.
The target of assay [16] is T4, Serine/threonine-protein kinase 4 (Homo sapiens) (UniProt Q13043).
T4 sequence (whole entry): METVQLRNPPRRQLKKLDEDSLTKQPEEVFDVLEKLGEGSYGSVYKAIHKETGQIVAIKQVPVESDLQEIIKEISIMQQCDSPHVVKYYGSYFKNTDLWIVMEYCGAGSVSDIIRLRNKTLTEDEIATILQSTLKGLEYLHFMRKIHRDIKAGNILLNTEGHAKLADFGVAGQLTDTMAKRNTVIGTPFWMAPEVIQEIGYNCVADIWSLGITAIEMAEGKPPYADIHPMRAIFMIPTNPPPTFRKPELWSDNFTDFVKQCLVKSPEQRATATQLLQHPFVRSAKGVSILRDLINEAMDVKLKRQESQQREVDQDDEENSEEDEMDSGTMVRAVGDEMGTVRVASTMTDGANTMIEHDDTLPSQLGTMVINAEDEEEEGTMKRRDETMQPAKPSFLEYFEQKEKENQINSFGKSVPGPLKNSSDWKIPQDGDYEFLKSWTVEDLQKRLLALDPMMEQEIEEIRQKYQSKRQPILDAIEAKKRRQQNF
The note with it: at 0.1 µM.

Assay [17] concerns the target T4, Serine/threonine-protein kinase 4 (Homo sapiens). The following applies: at 1 µM.
For assay [18], the target named is T5, Serine/threonine-protein kinase 3 (Homo sapiens) (UniProt Q13188).
T5 sequence (whole entry): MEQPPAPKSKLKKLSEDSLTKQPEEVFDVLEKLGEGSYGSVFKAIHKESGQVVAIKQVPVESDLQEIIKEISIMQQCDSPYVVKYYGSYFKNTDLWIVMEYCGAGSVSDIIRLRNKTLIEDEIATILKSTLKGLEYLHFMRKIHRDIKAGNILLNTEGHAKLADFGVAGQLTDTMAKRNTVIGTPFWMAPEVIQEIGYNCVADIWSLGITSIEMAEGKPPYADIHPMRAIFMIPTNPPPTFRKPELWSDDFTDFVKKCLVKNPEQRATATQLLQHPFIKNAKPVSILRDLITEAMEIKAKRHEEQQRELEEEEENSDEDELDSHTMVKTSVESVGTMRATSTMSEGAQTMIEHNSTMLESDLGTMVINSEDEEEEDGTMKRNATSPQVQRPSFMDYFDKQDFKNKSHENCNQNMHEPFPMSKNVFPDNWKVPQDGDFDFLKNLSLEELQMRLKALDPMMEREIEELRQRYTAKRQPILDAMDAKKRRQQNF
The following applies: at 0.1 µM.

Assay [19] deals with T5, Serine/threonine-protein kinase 3 (Homo sapiens). The note with it: at 1 µM.
The target of assay [20] is Serine/threonine-protein kinase 26 (Homo sapiens) (UniProt Q9P289). The note with it: at 0.1 µM.
Sequence of Serine/threonine-protein kinase 26 (Homo sapiens) (Q9P289 2-416 limits assumed): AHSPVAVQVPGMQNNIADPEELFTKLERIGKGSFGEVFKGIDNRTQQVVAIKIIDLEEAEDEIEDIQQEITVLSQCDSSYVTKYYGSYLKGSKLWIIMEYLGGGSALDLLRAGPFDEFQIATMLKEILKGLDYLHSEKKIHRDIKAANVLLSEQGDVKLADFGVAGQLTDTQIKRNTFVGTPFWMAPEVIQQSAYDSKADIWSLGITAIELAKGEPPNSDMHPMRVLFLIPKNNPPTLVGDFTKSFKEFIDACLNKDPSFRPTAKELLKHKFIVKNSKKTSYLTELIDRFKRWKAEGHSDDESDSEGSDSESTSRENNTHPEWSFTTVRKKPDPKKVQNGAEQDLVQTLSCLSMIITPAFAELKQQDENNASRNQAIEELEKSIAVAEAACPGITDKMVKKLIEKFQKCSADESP

The term inhibition denotes the drop in the measured response relative to a control, in per cent.

Sequence of Misshapen-like kinase 1 (Homo sapiens) (Q8N4C8 whole entry, looked up): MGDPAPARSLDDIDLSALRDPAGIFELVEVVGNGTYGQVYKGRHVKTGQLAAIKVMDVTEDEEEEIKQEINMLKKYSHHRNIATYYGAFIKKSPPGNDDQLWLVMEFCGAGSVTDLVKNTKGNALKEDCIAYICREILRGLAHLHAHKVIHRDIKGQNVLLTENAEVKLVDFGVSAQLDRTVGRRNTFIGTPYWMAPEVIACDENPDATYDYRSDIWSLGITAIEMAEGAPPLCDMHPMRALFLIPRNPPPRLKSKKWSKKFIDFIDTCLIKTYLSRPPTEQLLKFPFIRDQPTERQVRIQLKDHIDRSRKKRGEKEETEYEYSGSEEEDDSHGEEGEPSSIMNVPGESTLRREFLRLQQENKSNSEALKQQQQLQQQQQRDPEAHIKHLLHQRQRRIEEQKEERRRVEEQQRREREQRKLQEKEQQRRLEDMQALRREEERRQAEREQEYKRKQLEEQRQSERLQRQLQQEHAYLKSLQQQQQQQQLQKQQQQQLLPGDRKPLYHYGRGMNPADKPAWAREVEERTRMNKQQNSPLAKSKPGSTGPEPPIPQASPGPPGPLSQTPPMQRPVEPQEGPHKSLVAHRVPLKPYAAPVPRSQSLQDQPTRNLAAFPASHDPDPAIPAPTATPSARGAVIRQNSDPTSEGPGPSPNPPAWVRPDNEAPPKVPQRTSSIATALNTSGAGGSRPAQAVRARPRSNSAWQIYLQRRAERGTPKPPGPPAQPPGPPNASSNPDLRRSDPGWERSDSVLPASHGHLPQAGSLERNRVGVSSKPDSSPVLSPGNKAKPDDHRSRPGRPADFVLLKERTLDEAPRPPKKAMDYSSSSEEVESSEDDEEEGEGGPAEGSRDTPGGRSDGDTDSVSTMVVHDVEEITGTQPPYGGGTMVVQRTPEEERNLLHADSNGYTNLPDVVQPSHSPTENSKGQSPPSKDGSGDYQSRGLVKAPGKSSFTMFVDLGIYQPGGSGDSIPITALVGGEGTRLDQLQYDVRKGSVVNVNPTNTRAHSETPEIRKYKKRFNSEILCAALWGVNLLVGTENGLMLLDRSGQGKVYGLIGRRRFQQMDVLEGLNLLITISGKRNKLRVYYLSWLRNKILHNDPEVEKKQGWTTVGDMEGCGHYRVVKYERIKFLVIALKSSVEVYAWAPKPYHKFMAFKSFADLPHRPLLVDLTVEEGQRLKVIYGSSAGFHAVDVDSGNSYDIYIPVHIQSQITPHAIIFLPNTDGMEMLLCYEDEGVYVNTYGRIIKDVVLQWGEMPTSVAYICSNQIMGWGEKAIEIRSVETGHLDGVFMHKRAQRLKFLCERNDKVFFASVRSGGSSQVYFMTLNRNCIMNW
Sequence of Dual specificity mitogen-activated protein kinase kinase 1 (Homo sapiens) (Q02750 whole entry): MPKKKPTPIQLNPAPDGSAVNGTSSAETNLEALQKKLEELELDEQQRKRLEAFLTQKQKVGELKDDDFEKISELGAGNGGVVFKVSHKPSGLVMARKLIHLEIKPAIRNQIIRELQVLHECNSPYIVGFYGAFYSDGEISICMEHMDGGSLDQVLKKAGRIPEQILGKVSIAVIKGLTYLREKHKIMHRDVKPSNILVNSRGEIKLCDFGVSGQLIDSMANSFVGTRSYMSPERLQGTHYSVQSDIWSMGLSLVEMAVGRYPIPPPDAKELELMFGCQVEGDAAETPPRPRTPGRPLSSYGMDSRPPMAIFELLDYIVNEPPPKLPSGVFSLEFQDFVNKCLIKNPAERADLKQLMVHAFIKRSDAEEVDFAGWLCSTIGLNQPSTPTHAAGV

For `Nc1nc(-c2ccc3c(c2)C(=Cc2cc(Br)c(O)c(Br)c2)C(=O)N3)cs1`, the inhibition was 29.2% in [1]; 1.57% in assay [2]; 6.47% in assay [3]; -0.77% in assay [4]; 9.45% in assay [5]; 2.74% in assay [6]. Moreover, the inhibition in [7] was 6.29%; in assay [8], 1.39%; in [9], 5.61%; in [10] it was 24.6%; in [11], 75.3%; in [12] it was -1.03%. In addition, the inhibition in [13] was -1.25%; in assay [14], 10.2%; in assay [15], 56.9%; in assay [16], -2.22%; in assay [17], 9.55%; in [18], -2.3%. Further, the inhibition was determined as 12.2% in [19] and 0.73% in [20].

On to `Cc1cccc(-c2n[nH]cc2-c2ccc3ncccc3n2)n1`, for which the inhibition was 2.37% in assay [1]; -1.18% in assay [2]; 4.2% in assay [3]; 0.3% in assay [4]; -2.95% in assay [5]; 3.36% in assay [6]. Also, the inhibition is 7.9% in assay [7]; 1.72% in assay [8]; 0.72% in [9]; 5.33% in assay [10]; 30.9% in assay [11]; 1.75% in assay [12]. Moreover, the inhibition in assay [13] is 1.88%; in assay [14], 4.05%; in assay [15], 19.5%; in assay [16] it was -0.22%; in assay [17] it was 0.4%; in assay [18], -0.46%. Further, the figures for the inhibition in assay [19] and in assay [20] were 0.93% and -1.15%, respectively.

For the molecule `CC1=C(C(=O)Nc2ccc3[nH]ncc3c2)C(c2ccc(F)cc2)NC(=O)N1` (stereo not given), the inhibition in assay [1] is 62.7%; in assay [2], 3.96%; in [3], 18.5%; in [4] it was 2.09%; in assay [5], 26.9%; in assay [6], 1.26%. Also, the inhibition in assay [7] stood at 5.18%; in assay [8], 1.97%; in assay [9], 3.21%; in assay [10] it was 7.49%; in [11] it was 11.1%; in assay [12], 2.25%. The inhibition was determined as 5.95% in [13]; 7.37% in assay [14]; 13% in [15]; 1.11% in assay [16]; 5.91% in assay [17]; 1.29% in [18]. Besides, the inhibition came to 6.58% in assay [19] and 0.66% in assay [20].

As to `CS(=O)(=O)CCNCc1ccc(-c2ccc3ncnc(Nc4ccc(OCc5cccc(F)c5)c(C(F)(F)F)c4)c3c2)o1`, the inhibition is 2.73% in assay [1]; 2.77% in assay [2]; -1.87% in [3]; 0.77% in assay [4]; -1.89% in assay [5]; 3.11% in [6]. For the same molecule, the inhibition in assay [7] amounted to 7.45%; in assay [8], 1.28%; in assay [9] it was 2.47%; in assay [10] it was 3.22%; in [11], 8.1%; in assay [12] it was 5.38%. Moreover, the inhibition came out at 4.64% in assay [13]; 4.62% in assay [14]; 7.1% in assay [15]; 3.92% in [16]; 5.23% in assay [17]; 3.56% in assay [18]. The figures for the inhibition in assay [19] and in [20] were 4.74% and -1.09%, respectively.

For the molecule `c1cnn2ncc(-c3ccnc(Nc4ccc5c(c4)OCCO5)n3)c2c1`, the inhibition in assay [1] is 85.5%; in assay [2], 14.4%; in [3] it was 65.2%; in assay [4], 18.8%; in [5] it was 96.8%; in assay [6], 5.98%. Besides, the inhibition in assay [7] worked out at 23.8%; in assay [8], 13.6%; in assay [9], 56.5%; in assay [10], 11.3%; in assay [11] it was 51.5%; in assay [12] it was 7.35%. For the same molecule, the inhibition was 27.8% in [13]; 9.95% in assay [14]; 40.4% in assay [15]; 7.88% in assay [16]; 19.1% in assay [17]; 7.54% in [18]. Besides, the values for the inhibition in assay [19] and in [20] were 16.1% and -1.31%, respectively.

As to `CN(C)c1cc2c(Nc3ccc4nc(Cc5ccccc5)[nH]c4c3)ncnc2cn1`, the inhibition was determined as 11.5% in [1]; 6.09% in assay [2]; 27.4% in assay [3]; 5.94% in assay [4]; 40.3% in assay [5]; 6.78% in assay [6]. Besides, the inhibition in [7] is 14.4%; in assay [8], 1.35%; in assay [9], 2.07%; in [10], 7.88%; in assay [11] it was 9.42%; in [12] it was 6.17%. Moreover, the inhibition came out at 5.42% in [13]; 8.81% in assay [14]; 9.2% in assay [15]; 4.35% in assay [16]; 3.57% in assay [17]; 4.95% in assay [18]. Further, the inhibition in assay [19] is 2.18%; in assay [20] it was -1.17%.

`Cc1nnc(-c2ccc(C)c(-c3ccc(C(=O)Nc4cccc(C#N)c4)cc3)c2)o1`: the inhibition was 5.96% in [1]; 2.83% in assay [2]; 4.74% in assay [3]; 1.31% in [4]; -2.81% in assay [5]; 4.18% in [6]. Also, the inhibition is 5.45% in assay [7]; -0.38% in assay [8]; 2.09% in assay [9]; 5.31% in [10]; 10.6% in [11]; 2.51% in assay [12]. Besides, the inhibition is 1.55% in assay [13]; 4.46% in [14]; 9.13% in assay [15]; 1.52% in assay [16]; 6% in assay [17]; 2.65% in [18]. Moreover, the inhibition in [19] is 6.4%; in [20], -1.07%.
